Assay results reported in paper PMC4552634, “A New Set of Chemical Starting Points with Plasmodium falciparum Transmission-Blocking Potential for Antimalarial Drug Discovery” (PLoS ONE, 2015).
Among all 13,000 compounds or so, about 3,200 (25%) showed an effect of 50% or more. The list shows a part of the results.

Each molecule was assayed on P. falciparum stage V gametocytes. Details: 48 h, 5 µM; inhibitor.
Set-up: BacTiter-Glo ATP luminescence viability of purified stage V gametocytes in 384-well plates, per cent inhibition versus DMSO

| SMILES | % Inhibition |
| --- | --- |
| Cc1ccc2c(NC(=O)Nc3ccc(N(C)C)cc3)cc(C)nc2c1 [TCMDC-140144] | -85.96% |
| Nc1c(Cl)cc(C(O)CNCCCCCCCCCc2ccccn2)cc1Cl (stereo not shown) [TCMDC-132100] | 20.05% |
| COc1ccccc1/C=C/C(=O)N(C)C1CCN(CCCCCNC(=O)/C=C/c2ccc(Cl)c(Cl)c2)CC1 [TCMDC-139985] | 9.126% |
| CSc1ccc(C=CC(=O)NC(=O)c2ccccc2O)cc1 [TCMDC-123758] | 32.47% |
| Nc1ccncc1C(=O)NCCCCN1CCN(c2nsc3ccccc23)CC1 [TCMDC-137310] | 70.91% |
| CCCCCCCN1CCC(NC(=O)Nc2ccnc3ccc(OC)cc23)C(CO)C1.O=C(O)C(=O)O (stereo not shown) [TCMDC-139969] | -36.82% |
| CC(C)(C)SC1SC(SC(C)(C)C)C(OC(=O)c2ccccc2)C(OC(=O)c2ccccc2)C1OC(=O)c1ccccc1 (stereo not drawn) [TCMDC-131948] | -26.61% |
| CCN(CC)C(=O)c1cnc(-c2ccccc2)nc1Oc1cccc(Cl)c1 [TCMDC-124780] | 14.15% |
| O=C(NC1CC1)c1ccc(Cn2c(SCc3cccc([N+](=O)[O-])c3)nc3ccccc3c2=O)cc1 [TCMDC-123577] | 43.52% |
| O=C(Nc1cccc(CN2CCCN(Cc3ncc[nH]3)CC2)c1)c1ccc2ccccc2c1 [TCMDC-141856] | 45.36% |
| Cc1cc(-c2ccc(NC(=O)N3CCc4cc(Cl)c(N5CCN(C)CC5)cc43)cc2)ccc1C#N [TCMDC-139292] | 55.12% |
| COc1cc(NCCCNCc2cn(S(=O)(=O)c3ccccc3)c3ccccc23)nc2ccccc12 [TCMDC-140214] | 73.5% |
| Cc1cc(-c2ccc3c(c2)CCN(CCC2CCC(NC(=O)/C=C/c4ccc(F)cc4)CC2)CC3)on1 (stereo not shown) [TCMDC-139926] | -90.16% |
| CC(=O)c1ccc(-c2ccccc2)s1 [TCMDC-123882] | -10.02% |
| CCc1cc(NC2CCN(C)CC2)nc(Nc2ccc(C)cc2)n1 [TCMDC-133996] | 57.8% |
| COc1cc(/C=C/C(=O)NC2CCC(N3CCC(c4ccccc4C)CC3)CC2)cc(OC)c1 (stereo not shown) [TCMDC-133516] | -90.94% |
| Cc1ccccc1CN1CCCN(Cc2ccc(C(=O)Nc3ccc(Cl)cc3)cc2)CC1 [TCMDC-136402] | -5.846% |
| COc1cc(N(Cc2ccc(F)cc2)C(=O)c2ccc(-c3ccccc3)cc2)ccc1OCCN1CCCC1 [TCMDC-140662] | 28.65% |
| CC[C@H]1CN2CC[C@@H]1C[C@H]2[C@H](O)c1cc(N2CCOCC2)nc2ccc(OC)cc12 [TCMDC-141416] | -92.7% |
| Cc1cc(CN2C(=O)C(c3ccccc3)(c3ccccc3)N=C2N)c(C(F)(F)F)o1 [TCMDC-132305] | 6.087% |
| CCOc1ccc(-c2nonc2NC(=O)c2ccc(F)cc2)cc1OCC [TCMDC-125209] | 63.55% |
| O=C(Nc1ccc(Cn2ncc(N3CCCNCC3)c(Cl)c2=O)cc1)Nc1ccc(C(F)(F)F)cc1 [TCMDC-133328] | -22.6% |

| SMILES | % Inhibition |
| --- | --- |
| CCNC(C)(C)CN(Cc1ccc(-c2ccc(C(F)(F)F)cc2)cc1)C(=O)Cn1c(SCc2ccc(F)cc2)nc(=O)c2c1CCC2 [TCMDC-140977] | 131.5% |
| COc1c(CNCCCCCCNCc2cc(Cl)c3ccccc3c2OC)cc(Cl)c2ccccc12 [TCMDC-137958] | 32.17% |
| CC(C)=CCc1c(-c2ccc(O)cc2O)oc2c3c(cc(O)c2c1=O)OC(C)(C)C=C3 [TCMDC-124149] | 26.1% |
| Cc1ccc(Cn2ncc(N3CCNCC3)c(Cl)c2=O)cc1NC(=O)Nc1ccc(-c2ccccc2)cc1 [TCMDC-141921] | 40.54% |
| CCOC(=O)C(CO)NC(=O)c1ccc([N+](=O)[O-])o1 (stereo not shown) [TCMDC-131608] | 22.85% |
| COc1ccc(CN2CCC(N3CCc4cc(NC(=O)c5cc(C)on5)ccc43)C2)cc1Cl (stereo not drawn) [TCMDC-135080] | -33.25% |
| CCn1cc(CN2CCCC(C(=O)Nc3ccc(-c4nc5ccccc5[nH]4)cc3)C2)cn1 (stereo not drawn) [TCMDC-124674] | -65.71% |
| CC(C)CNCc1ccc(-c2ccc(CN(CCCN3CCN(C)CC3)C(=O)/C=C/c3ccccc3)cc2)cc1 [TCMDC-140546] | 104.5% |
| NC(=O)c1ccsc1NC(=O)CNC(c1ccc(F)cc1)c1cccs1 (stereo not shown) [TCMDC-125036] | 5.053% |
| COc1ccc2nc(-c3ccc(F)cc3)cc([C@@H](O)[C@@H]3C[C@@H]4CCN3CC4C=NO)c2c1 (stereo partly shown) [TCMDC-141395] | 28.31% |
| Cc1cc(C2CCN(CCCCNC(=O)c3ccc(NC(=O)c4ccc(Cl)cc4)cc3)CC2)c(C)cc1OCc1ccccn1 [TCMDC-138306] | 24.78% |
| COc1c(C2CCN(CCN3CCC(CNC(=O)c4ccc(-c5ccc(C#N)cc5)cc4)CC3)CC2)ccc2c1CCCC2 [TCMDC-138859] | 105.9% |
| C#CCOc1ccc(N2C(N)=NC(N)=NC2(C)C)cc1 [TCMDC-137471] | 11.38% |
| CN(C)c1cccc(NC(=O)N[C@H]2N=C(c3ccccc3)c3ccccc3N(CC(=O)N3CCCC3)C2=O)c1 [TCMDC-131987] | 37.26% |
| CC(=O)N[C@H](C(=O)Nc1cccc(-c2ccc(-c3nc4cccc(C)c4[nH]3)s2)c1)C(C)C [TCMDC-136855] | 31.89% |
| OC(c1ccccc1)C1CN(CCC2CC3CCC2C3)CCC1(O)c1ccccc1 (stereo not drawn) [TCMDC-131996] | -67.18% |
| CC[C@H]1CN2CC[C@@H]1C[C@H]2[C@H](O)c1cc(N2CCC(O)(c3ccccc3)CC2)nc2ccc(OC)cc12 [TCMDC-141438] | 44.1% |
| CC(C)(C)c1ccc(CN2CCC(CNC(=O)c3cc(-c4cccc(F)c4)cs3)C2)cc1 (stereo not shown) [TCMDC-134444] | 110.8% |
| COc1ccc(C=Cc2ccc(-c3c(C)[nH]c(C)c(Cl)c3=O)cc2)cc1OC [TCMDC-135788] | 33.6% |
| Cc1cc(OCCCN=C(N)c2ccc3ccccc3c2)c(C(C)C)cc1Cl [TCMDC-137527] | 57.09% |
| CC(C)c1ccc(NC(=O)c2ccc(CN3CCCN(Cc4cccc(O)c4)CC3)cc2)cc1 [TCMDC-136419] | -24.98% |
| Cc1c(NC(=O)COc2ccc(Cl)cc2C(=O)c2cc(F)cc(C(F)(F)F)c2)ccc2ncsc12 [TCMDC-138907] | 4.382% |

| SMILES | % Inhibition |
| --- | --- |
| CN(C)c1cccc(CN2CC=C(c3c[nH]c4ccc(Cl)cc34)CC2)c1 [TCMDC-138946] | 8.82% |
| O=C(NCCc1ccccc1)N(Cc1ccccc1-c1ccc(CNC2CCCC2)cc1)C1CCN(Cc2ccccc2)CC1 [TCMDC-140613] | 98.8% |
| CC(=O)Oc1cc(C)ccc1C1CCN(CCCCNC(=O)c2ccc(-c3ccc(C(F)(F)F)cc3)cc2)CC1 [TCMDC-138626] | 28.6% |
| Cc1cc(N[C@@H](CC(C)C)C(=O)NCc2cccc(F)c2)nc(Nc2ccccc2)n1 [TCMDC-134737] | -10.43% |
| CCN(CC)S(=O)(=O)c1ccc(C=CC(=O)Nc2cc(Cl)ccc2N2CCOCC2)cc1 [TCMDC-125117] | 28.22% |
| CCCCCn1c(Sc2ccc(C#N)c([N+](=O)[O-])c2)nnc1-c1ccccc1 [TCMDC-135606] | 38.34% |
| COc1ccc(CCNCCCCCCNCCc2ccccc2Cl)cc1OC [TCMDC-131273] | 87.94% |
| CN(C)c1ccc(-c2csc(C(=O)NC3CCCCN(Cc4ccc(C(C)(C)C)cc4)C3)c2)cc1 (stereo not drawn) [TCMDC-134470] | 63.14% |
| CC(C)CN(c1nc(C(=O)NNC(=O)[C@H](CC2CC2)NC(=O)c2cc3cc(OCCN(C)C)ccc3o2)cs1)C1CC1 [TCMDC-139231] | -13.37% |
| COc1ccc(NC(=O)[C@H](Cc2ccccc2)Nc2cc(C)nc(NCCc3ccc(F)cc3)n2)cc1 [TCMDC-134786] | 103.7% |
| O=C(NC(=O)c1ccccc1)NC1CCN(c2ccnc3cc(Cl)ccc23)C1 (stereo not shown) [TCMDC-133403] | -14.2% |
| O=C(/C=C/c1ccc(Cl)c(Cl)c1)N1CCC(CN2CCC(Cc3nc4ccccc4[nH]3)CC2)CC1 [TCMDC-140119] | 26.7% |
| CN(CCCCNC(=O)c1ccc(-c2ccccc2)cc1)C1CCc2c(O)cccc2C1 (stereo not shown) [TCMDC-139005] | -43.63% |
| Oc1ccc(CCNCc2ccc(OCc3ccccc3)c(OCc3ccccc3)c2)cc1 [TCMDC-131868] | 6.388% |
| O=C(Nc1cccc(N2CCC(NCc3cnn(-c4cccc(F)c4)c3)CC2)c1)c1ccncc1 [TCMDC-124666] | 1.522% |
| CCCNCc1ccc(-c2ccc(CN(Cc3cccs3)C(=O)C3CCN(C)CC3)cc2)nc1 [TCMDC-141526] | 99.19% |
| O=C(NCC1CCN(CC2CCCCC2)C1)c1cc(-c2cccc(C(F)(F)F)c2)cs1.O=C(O)C(F)(F)F (stereo not drawn) [TCMDC-134422] | 101.5% |
| COc1ccccc1NC(=O)Nc1cccc(-c2ccc(-c3nc4cccc(C)c4[nH]3)s2)c1 [TCMDC-133200] | 0.164% |
| O=C(Nc1cccc(-c2cccc(-c3nc4ccc(C(F)(F)F)cc4[nH]3)c2)c1)c1ccoc1 [TCMDC-136844] | 9.594% |
| COc1cccc2c(C)cc(NCc3ccc(Cl)cc3)nc12 [TCMDC-125774] | -17.6% |
